Screens from PubChem.
TRPV1 PAM: potentiators of human vanilloid receptor 1 (TRPV1); TRPV1-expressing cells, Fluo-8 calcium influx, capsaicin EC20 potentiation; Q8NER1; potentiation, % at 8.33 µM; hit rate 0.02% among 320,000; in the data active means potentiation above about 80%; inconclusive means between about 30% and that limit; further: 0% is about no effect
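Cells expressing TRPV1 were dye-loaded with Fluo-8 and read kinetically: 10 s baseline, 3 min after compound (agonist portion), then 2 min after EC20 capsaicin (allosteric enhancer portion). Calcium-bound dye fluorescence at 480/520 nm.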
D1 PAM: potentiators of human D1 dopamine receptor; HEK293 TREx D1 cells, calcium flux, dopamine EC20 potentiation; potentiation, % at 10 µM; hit rate 0.036% among 360,000; AID 504651; in the data active means potentiation above about 30%; further: 0% is about no effect
Target sequence (P21728 whole entry, looked up): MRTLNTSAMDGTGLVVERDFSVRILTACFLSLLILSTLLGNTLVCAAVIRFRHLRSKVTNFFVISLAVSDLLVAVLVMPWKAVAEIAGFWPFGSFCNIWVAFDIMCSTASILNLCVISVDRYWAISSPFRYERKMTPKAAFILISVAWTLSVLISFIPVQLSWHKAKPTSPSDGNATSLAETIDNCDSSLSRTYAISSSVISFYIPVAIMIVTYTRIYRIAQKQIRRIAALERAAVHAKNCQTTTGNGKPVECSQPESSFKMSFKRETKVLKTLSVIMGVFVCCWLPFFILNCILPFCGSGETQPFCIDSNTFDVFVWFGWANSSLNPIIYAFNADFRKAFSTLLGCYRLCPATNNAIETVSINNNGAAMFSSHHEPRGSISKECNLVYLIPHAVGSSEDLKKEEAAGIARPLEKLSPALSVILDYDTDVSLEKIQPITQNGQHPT
D1 agonist: human D1 receptor agonism; activation, % at 2 µM; HEK293 T-REx D1 cells, calcium flux, agonist mode; hit rate 1% among 360,000; P21728; in the data active means activation above about 30%; further: 0% is about no effect
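Agonism was scored from calcium flux recorded over 180 s (1 read/s) after pintool compound addition, following a 10-cycle baseline. Cells were inducible force-coupled HEK293 TREx D1, plated overnight at 30 C and loaded with no-wash calcium dye.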
D1 antag: human D1 dopamine receptor antagonism. hit rate 3.2% among 360,000. P21728. activity change, negative = inhibition, % at 10 µM. HEK293 TREx D1 cells, calcium flux, dopamine EC80; hits give low values; in the data active means activity change below about -30%; further: on the % scale 0 is the no-effect control and ±100 the full control effect
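Cells carrying a force-coupled, tetracycline-inducible human D1 receptor report calcium flux. Each well gets a 10 s baseline, compound with 180 s monitoring, then an EC80 dopamine stimulus with a second 180 s kinetic read.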
TRPV1 ag: human TRPV1 agonism. Q8NER1. TRPV1-expressing cells, Fluo-8 calcium influx, agonist mode. activation, % at 8.33 µM. hit rate 0.19% among 320,000. AID 540275; in the data active means activation above about 80%; inconclusive means between about 30% and that limit; further: 0% is about no effect
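Fluo-8 calcium influx in TRPV1-expressing cells, kinetic read (ex 480/em 520 nm). Compound added and read 3 min for agonist activity, followed by capsaicin at EC20 final and 2 min further read for enhancement.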
Numbers without * were called inactive; u = inconclusive; x = no result given. Hits are enriched below; roughly 4.2% of the tested compounds scored in any of these assays.

SMILES	TRPV1 PAM	D1 PAM	D1 agonist	D1 antag	TRPV1 ag
CC(C)(C)c1ccc(C(=O)NC(=S)N2CCCCCC2)cc1	-9	-3	1	-20	u
COc1ccc(-c2csc3ncnc(N4CCN(c5ccccc5O)CC4)c23)cc1	-16	-15	44*	-20	u
CCOC(=O)/C=C/C(=O)Nc1cccc([N+](=O)[O-])c1	13	-5	4	-15	-7
O=S(=O)(c1ccc2c(c1)OCCO2)N1CCN(S(=O)(=O)c2c(F)ccc(O)c2F)CC1	x	-2	9	-2	x
CC(C)c1ccc(NC(=O)C(Cc2ccccc2)NS(=O)(=O)c2ccc3c(c2)CCC(=O)N3)cc1 (stereo not given)	x	-2	2	-3	x
CC(C)N(Cc1ccccc1)C(=O)CN1C(=O)CSc2ccc(S(=O)(=O)N3CCCC3)cc21	x	-1	1	-5	x
Cn1c2ccccc2c(=O)c2c(=O)n(C3CCCCC3)c(-c3ccco3)nc21	-22	-9	106*	-3	10
CC(C)CC1NC(=O)N(CC(=O)NC2CCCc3ccccc32)C1=O (stereo not given)	7	-2	0	-36*	1
Cc1nn2c(-c3cccnc3)ccnc2c1-c1ccccc1	-3	-8	4	-44*	1
COc1ccc(CCNC(=O)c2cc(Sc3cccc(Cl)c3)nc3ccccc23)cc1OC	x	-3	3	-18	x
COC(=O)c1ccc(Cn2nnc3sc4c(c3c2=O)CCCC4)cc1	x	-2	-1	1	x
COc1ccc(C2=NN(C(=O)CCC(=O)O)C(c3ccccc3)C2)cc1 (stereo not given)	14	0	4	10	1
CCc1ccc2nc(SCC(=O)N(CC)CC)c(C#N)cc2c1	-16	-8	1	-46*	26
Oc1ccc(C[C@H]2CNCCN2CCc2cc(C(F)(F)F)cc(C(F)(F)F)c2)cc1	-8	-7	19	19	2
COc1ccc(Cl)cc1NC(=O)CSc1c2c(nc3ccccc13)CCC2	x	3	-2	0	x
CCOc1ccc(NC(=O)Cn2sc3nc(C)cc(C)c3c2=O)cc1	-25	-3	2	-18	23
CCCN1CCC(NC(=O)c2cccc(Oc3ccccc3)c2)CC1	u	-5	2	-14	-2
O=C(COc1ccc([N+](=O)[O-])cc1)NC(=O)NC1CCS(=O)(=O)C1 (stereo not given)	-6	-6	5	-45*	-2
Cc1cccc(NC(=O)C2CCCN(S(=O)(=O)c3c(C)[nH]c(=O)[nH]c3=O)C2)c1C (stereo not given)	x	-1	5	-8	x
CC(=O)c1c(O)cc(O)cc1CC(=O)O	9	-4	1	-58*	0
CC(=O)c1cc(C(=O)Nc2cc(C)cc(C)c2)c2ccccn12	x	1	-1	-1	x
CCN(CC)c1ccc(C(=O)Nc2ccccc2)cc1[N+](=O)[O-]	-13	-1	-2	x	82*
N#CCCN(C(=O)COC(=O)c1ccc(CNS(=O)(=O)c2ccc(F)c(Cl)c2)cc1)c1ccc(F)cc1	3	1	7	-33*	-6
CCC(C)NC(=O)Cn1c(=O)c2cccn2c2ccc(F)cc21 (stereo not given)	x	-4	2	6	x
CCc1ccc(OCC(O)CN2CCN(c3ccccn3)CC2)cc1 (stereo not given)	-17	0	-3	-9	-7
SMILES	TRPV1 PAM	D1 PAM	D1 agonist	D1 antag	TRPV1 ag
CCCCCn1c(=O)c(C(=O)c2ccccc2)nc2ccccc21	-17	-1	3	7	u
COc1ccc(Nc2nc3c(S(=O)(=O)c4ccccc4)nnn3c3ccc(Cl)cc23)c(OC)c1	x	1	1	3	x
Cc1cccc2c1-c1sc(C(=O)Nc3cccc([N+](=O)[O-])c3C)cc1CO2	30	-14	31*	-6	5
O=C(c1cccc(S(=O)(=O)N2CCOCC2)c1)N(Cc1ccco1)Cc1cccs1	-27	-3	8	-56*	25
Fc1ccc(C2=NN(c3ccccc3)C(c3ccco3)C2)cc1 (stereo not given)	3	-2	4	8	4
O=C(CSc1nc2nc3c(cc2c(=O)n1-c1ccccc1)CCCC3)Nc1ccccc1	1	-7	3	-10	0
Cc1ccc(CNc2ncnc3c2c(-c2ccccc2)cn3-c2cccc(Cl)c2)cc1	x	0	-4	4	x
CCOC(=O)c1c(C)oc2nc(C)nc(NCc3ccccc3OC)c12	x	-5	2	-37*	x
Cn1nnnc1SCCNCc1ccccc1OCc1ccccc1	-6	-3	14	-22	9
O=C(NCc1ccccc1)c1ccc2c(c1)N(Cc1ccccc1F)C(=O)c1ccccc1S2=O (stereo not given)	x	-4	2	-1	x
Cc1ccc(-c2cnn3c(N4CCOCC4)cc(C)nc23)cc1	-4	-10	1	-8	3
CCC(C)NCCCOc1c(C)cc(C)cc1Br (stereo not given)	5	-7	32*	11	10
COc1cccc(CNC(=O)c2sc3nc4n(c(=O)c3c2C)CCC4)c1	x	3	0	5	x
CN(C)S(=O)(=O)N1CCC(n2nccc2NC(=O)CCc2ccccc2)CC1	9	2	2	-44*	-5
Cc1cccc(C(=O)Nc2cccc(OCc3cc(=O)n4cccc(C)c4n3)c2)c1	x	-1	-1	-3	x
CCOC(=O)c1ccc(NC(=O)c2c(O)c3ccccc3n(C)c2=O)cc1	10	-4	-1	-73*	-2
Cc1ccc(NC(=O)CCSc2ccccc2)c(C)c1	3	5	0	-30*	0
Cc1cc(NC(=O)c2ccc(NC(=O)CCS(=O)(=O)c3cccs3)cc2)ccc1Br	x	-2	7	-38*	x
O=C(CCSCc1ccccc1Cl)NCc1ccc(F)cc1Cl	x	-1	68*	-19	x
COc1ccc(NC(=O)CSc2nc3c([nH]c4ccccc43)c(=O)n2-c2ccccc2)c(OC)c1	x	-6	2	8	x
Cc1cc2n(n1)CCCN2C(=O)Nc1ccc(Cl)cc1	x	-5	11	-23	x
O=C(OCc1ccccc1Cl)c1ccc(-n2cnnc2)cc1	1	-10	20	-36*	1
Clc1ccc(-c2c(C3=NCCCN3)nnn2-c2ccc(Cl)cc2)cc1	-46	-6	10	-39*	3
COc1cccc(CNC(=O)C(=O)NCC(c2ccc3c(c2)OCO3)N2CCOCC2)c1 (stereo not given)	x	-4	0	12	x
COc1cccc(C(=O)Nc2cccc(C(=O)OCc3cc(=O)n4c5c(sc4n3)CCCC5)c2)c1	x	0	-2	-19	x
COc1cc(CNCCN(C)C)c(Br)cc1OCC(=O)NCc1ccccc1	-2	-4	3	-34*	1
O=C(Nc1cccc(-c2cn3ccccc3n2)c1)c1cc2ccccc2oc1=O	x	3	0	-35*	x
O=C(/C=C/c1ccccc1)Nc1cccnc1Oc1ccccc1F	-4	0	9	-39*	u
